For eight compounds, growth results are on record in PubChem BioAssay (NCI).

This is part of a sample that, as a whole, favours compounds with a hit. Of some 83,000 tested, about 20% had one in any assay.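 96-well plates, one dose, 48 hours. Percent growth reported; active if below 10.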 Values without a mark were called inactive. The source made the active and inactive calls.

Holding throughout (assay): NCI-60 one-dose screen, 48 h (100 = growth as untreated, 0 = no growth, -100 = all killed)
Holding throughout (settings): 10 µM unless noted

Assay [1] concerns NCI-H23 lung.
The test system of assay [2] is NCI-H226 lung.
In assay [3] the test system is NCI-H322M lung.
Assay [4] has as its system HOP-62 NSCLC.
Assay [5] deals with NCI-H460 lung.
In assay [6] the test system is HOP-92 NSCLC.
In assay [7] the test system is NCI-H522 lung.
For assay [8], the system named is A549/ATCC NSCLC.
Assay [9] relates to 786-0 renal.
Assay [10] deals with COLO 205 colon.
Assay [11] concerns DU-145 prostate.
Assay [12] deals with K-562 leukemia.
For assay [13], the system named is MALME-3M melanoma.
The subject of assay [14] is MDA-MB-231 breast.
Assay [15] relates to RXF 393 renal.
Assay [16] relates to SF-268 CNS.
For assay [17], the system named is SF-295 CNS.
The subject of assay [18] is SF-539 CNS.
Assay [19] relates to UACC-257 melanoma.
The test system of assay [20] is M14 melanoma.

Take `CCn1c(C)nc([N+](=O)[O-])c1Sc1nc(N)nc2nc[nH]c12`: the growth in assay [1] is 28.8%; in assay [2], 44.3%; in assay [3], 50.9%; in [4] it was 24.9%; in assay [5], 10.7%; in [6], 54.9%. Further, the growth was 42.6% in [7]; 53.9% in assay [8]; 24.6% in assay [9]; 67.9% in [10]; 24.4% in [11]; 17.3% in [12]. Also, the growth in assay [13] is 53.2%; in assay [14], 42.3%; in assay [15], 36%; in [16] it was 31.3%; in assay [17], 23.8%; in [18], 26.7%. The growth is 39.7% in assay [19] and 8.02% (active) in [20].

Take `COc1ccc(C(=O)NC(=O)Nc2ccc3c(c2)NC(=O)/C3=C\c2[nH]c(C)c(C(=O)O)c2C)cc1`: the growth was 18.1% in assay [1]; 83.9% in [2]; 94.2% in assay [3]; 96.2% in assay [4]; 100% in assay [5]; -1.09% (active) in [6]. Also, the growth in [7] was 7.54% (active); in assay [8] it was 98%; in assay [9], 16.8%; in [10], 88.1%; in assay [11] it was 71.1%; in assay [12], 79.3%. For the same compound, the growth in assay [13] is 41.9%; in assay [14], 86.8%; in [15], 49.1%; in assay [16], 61.4%; in assay [17] it was 105%; in [18], 72.9%. Moreover, the figures for the growth in assay [19] and in assay [20] were 107% and 90.5%, respectively.

Consider `NC(=S)NNC1CCCCC1`, for which the growth was 97.6% in assay [1]; 91.1% in assay [2]; 87.7% in assay [3]; 83.2% in [4]; 104% in [5]; 88.7% in assay [6]. In addition, the growth in [7] is 72.3%; in assay [8], 74.5%; in [9], 99.3%; in [10], 100%; in assay [11], 109%; in assay [12], 87.6%. The growth is 97.3% in assay [13]; 92.1% in [14]; 107% in assay [15]; 97.4% in assay [16]; 96.4% in assay [17]; 96.4% in assay [18]. In addition, the growth is 80.1% in assay [19] and 98.4% in [20].

In the case of `COC(=O)c1oc2c(C(C)=O)c(OCCCN(C)C)ccc2c1C`, the growth is 97.3% in assay [1]; 96.1% in assay [2]; 82.2% in [3]; 123% in assay [4]; 118% in assay [5]; 28.1% in assay [6]. Moreover, the growth in assay [7] is 86.4%; in assay [8], 110%; in [9], 96%; in [10], 109%; in [11], 150%; in assay [12], 73.3%. For the same compound, the growth in [13] is 72.3%; in assay [14], 95%; in assay [15] it was 96.1%; in assay [16], 207%; in assay [17], 109%; in [18], 124%. The growth in [19] was 106%; in [20] it was 123%.

Consider `Cc1c(F)cccc1NC(=O)c1sc2nc3c(cc2c1N)CCCCC3`, for which the growth is 79.6% in [1]; 56.8% in [2]; 85.8% in assay [3]; 50.3% in assay [4]; 56.7% in assay [5]; 70.5% in [6]. The growth in [7] is 20%; in assay [8] it was 73.9%; in [9] it was 75.7%; in assay [10], 74.2%; in [11] it was 69.1%; in assay [12], 12.5%. Besides, the growth in assay [13] is 55%; in [14], 83.6%; in assay [15], 69.5%; in assay [16], 83.4%; in assay [17], 55.3%; in [18], 66.9%. Besides, the growth was 52.3% in assay [19] and 28.2% in assay [20].

With `COc1ccc(-c2nnc(SCC(=O)N3CCN(c4cc5c(cc4F)c(=O)c(C(=O)O)cn5C4CC4)CC3)o2)cc1OC`, the growth in [1] is 101%; in assay [2] it was 103%; in [3], 96.2%; in assay [4], 67%; in assay [5], 104%; in assay [6] it was 51.6%. For the same compound, the growth in assay [7] is 88.6%; in [8] it was 101%; in assay [9] it was 69.3%; in [10], 74.1%; in [11], 99.3%; in [12], 74.5%. Also, the growth was 101% in assay [13]; 110% in [14]; 118% in [15]; 104% in assay [16]; 89.1% in [17]; 96.5% in assay [18]. In addition, the values for the growth in [19] and in assay [20] were 101% and 76.2%, respectively.

Turning to `CO[C@H]1/C=C/C=C/C=C/C[C@H](OC(=O)[C@@H](C)NC(=O)C2CCCCC2)[C@H](C)[C@@H](O)/C(C)=C\CCC2=CC(=O)C=C(NC(=O)C1)C2=O`, the growth in assay [1] is -14.1% (active); in assay [2], -15% (active); in assay [3], -2.45% (active); in assay [4], -35.6% (active); in assay [5], 1.23% (active); in assay [6] it was -10.7% (active). Also, the growth in assay [7] is -29.9% (active); in [8], -5.23% (active); in assay [9], -5.57% (active); in assay [10], -26.6% (active); in [11], -13.8% (active); in [12] it was 3.3% (active). Further, the growth in [13] is -7.99% (active); in assay [14] it was 5.38% (active); in [15], -40.2% (active); in assay [16], -7.66% (active); in assay [17] it was -33.5% (active); in assay [18], -49.3% (active). Moreover, the growth was -18.9% (active) in assay [19] and -40.3% (active) in assay [20].

For `CCOc1ccc(NC(=O)Nc2cc(C(C)C)ccc2C)cc1`, the growth was 79.2% in [1]; 92.8% in [2]; 90.8% in [3]; 95% in assay [4]; 106% in assay [5]; 55.1% in assay [6]. For the same compound, the growth was 46.4% in assay [7]; 36.6% in assay [8]; 13% in [9]; 98.7% in assay [10]; 93.2% in assay [11]; 85% in assay [12]. Besides, the growth in assay [13] is 105%; in [14], 16.7%; in [15] it was -31.8% (active); in assay [16], 69.2%; in [17], 104%; in assay [18], 90%. Further, the growth in assay [19] is 66.4%; in [20], 93.4%.
